# What was measured:
# Assay in all cases: DAPPL (digital affinity profiling via proximity ligation, sequencing); 10 mM Tris-HCl pH 7.5, 50 mM NaCl, 1 mM DTT, 4% glycerol, room temperature, 30 min; GST-TFs on glutathione beads, 16-mer random dsDNA library, 0.1% formaldehyde crosslink after washing; high values mean tight binding
# FEV = target: T1, FEV (Homo sapiens, UniProt Q99581 1-238); details: protein: recombinant; tags: N-terminal GST; dsDNA, one strand shown
# T1 sequence: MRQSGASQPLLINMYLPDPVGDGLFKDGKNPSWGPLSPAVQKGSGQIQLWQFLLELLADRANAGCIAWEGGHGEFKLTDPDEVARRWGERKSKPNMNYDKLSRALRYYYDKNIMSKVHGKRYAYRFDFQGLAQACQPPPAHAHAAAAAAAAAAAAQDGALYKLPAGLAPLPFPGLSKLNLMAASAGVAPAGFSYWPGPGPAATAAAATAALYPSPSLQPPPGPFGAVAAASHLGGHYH
# Method in brief: (§1)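 A tag-only sample was pooled with DNA-barcoded human transcription factors that had been expressed in yeast as GST fusions and captured on glutathione beads. The pools were incubated for 30 min at room temperature with 200 nmole of a random double-stranded 16-mer DNA library in Tris/NaCl/DTT/glycerol buffer, then washed, crosslinked with 0.1% formaldehyde, proximity-ligated (BsaI/T4 ligase, 1 h, 37 °C), PCR-amplified and sequenced on an Illumina NextSeq500. Binding signal is each hexamer's read frequency for a factor divided by its frequency for the tag-only sample.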
# ETV5 = ETV5 (Homo sapiens, UniProt P41161 1-510); details: protein: recombinant; tags: N-terminal GST; dsDNA, one strand shown
# Chain of ETV5 (P41161 whole entry): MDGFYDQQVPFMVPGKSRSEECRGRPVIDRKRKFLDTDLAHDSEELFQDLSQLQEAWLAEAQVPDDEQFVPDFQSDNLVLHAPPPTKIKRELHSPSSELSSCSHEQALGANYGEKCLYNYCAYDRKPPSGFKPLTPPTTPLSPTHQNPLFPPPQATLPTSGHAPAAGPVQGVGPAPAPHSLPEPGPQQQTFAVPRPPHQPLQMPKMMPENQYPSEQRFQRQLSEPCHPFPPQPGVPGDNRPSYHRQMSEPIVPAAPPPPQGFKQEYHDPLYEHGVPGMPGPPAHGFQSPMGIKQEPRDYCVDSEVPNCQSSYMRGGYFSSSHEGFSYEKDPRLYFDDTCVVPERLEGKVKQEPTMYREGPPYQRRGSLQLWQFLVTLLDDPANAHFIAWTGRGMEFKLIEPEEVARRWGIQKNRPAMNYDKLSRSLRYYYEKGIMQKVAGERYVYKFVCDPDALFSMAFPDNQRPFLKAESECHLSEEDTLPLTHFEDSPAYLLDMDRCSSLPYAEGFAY
# Method in brief: as §1
# HSF1 = HSF1 (Homo sapiens, UniProt Q00613 1-529); details: protein: recombinant; tags: N-terminal GST; chain copies: 3; dsDNA, one strand shown
# Chain of HSF1 (Q00613 whole entry): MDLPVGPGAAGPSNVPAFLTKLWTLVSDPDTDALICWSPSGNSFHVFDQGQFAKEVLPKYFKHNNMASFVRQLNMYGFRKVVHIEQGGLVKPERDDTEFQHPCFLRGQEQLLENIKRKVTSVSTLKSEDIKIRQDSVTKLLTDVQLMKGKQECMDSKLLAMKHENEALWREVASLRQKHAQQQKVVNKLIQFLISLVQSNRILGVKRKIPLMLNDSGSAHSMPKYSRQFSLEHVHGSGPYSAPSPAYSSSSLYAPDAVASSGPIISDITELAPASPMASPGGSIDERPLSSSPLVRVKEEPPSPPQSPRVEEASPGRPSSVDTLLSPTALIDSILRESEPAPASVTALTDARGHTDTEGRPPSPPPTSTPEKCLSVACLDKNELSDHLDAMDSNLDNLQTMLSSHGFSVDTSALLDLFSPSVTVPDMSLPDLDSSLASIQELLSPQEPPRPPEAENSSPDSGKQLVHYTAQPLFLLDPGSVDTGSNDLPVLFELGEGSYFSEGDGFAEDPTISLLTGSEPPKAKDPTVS
# Method in brief: as §1
# SPIC = target: T2, SPIC (Homo sapiens, UniProt Q8N5J4 1-248); details: protein: recombinant; tags: N-terminal GST; dsDNA, one strand shown
# T2 sequence: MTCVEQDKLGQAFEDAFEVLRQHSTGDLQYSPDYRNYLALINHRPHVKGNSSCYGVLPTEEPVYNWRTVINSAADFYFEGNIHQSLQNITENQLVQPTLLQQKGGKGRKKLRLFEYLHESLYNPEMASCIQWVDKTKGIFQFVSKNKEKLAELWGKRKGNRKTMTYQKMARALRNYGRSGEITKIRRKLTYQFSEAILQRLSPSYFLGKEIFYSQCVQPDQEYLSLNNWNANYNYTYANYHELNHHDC
# Method in brief: as §1
# ELF4 = ELF4 (Homo sapiens, UniProt Q99607 1-663); details: protein: recombinant; tags: N-terminal GST; dsDNA, one strand shown
# Chain of ELF4 (Q99607 whole entry): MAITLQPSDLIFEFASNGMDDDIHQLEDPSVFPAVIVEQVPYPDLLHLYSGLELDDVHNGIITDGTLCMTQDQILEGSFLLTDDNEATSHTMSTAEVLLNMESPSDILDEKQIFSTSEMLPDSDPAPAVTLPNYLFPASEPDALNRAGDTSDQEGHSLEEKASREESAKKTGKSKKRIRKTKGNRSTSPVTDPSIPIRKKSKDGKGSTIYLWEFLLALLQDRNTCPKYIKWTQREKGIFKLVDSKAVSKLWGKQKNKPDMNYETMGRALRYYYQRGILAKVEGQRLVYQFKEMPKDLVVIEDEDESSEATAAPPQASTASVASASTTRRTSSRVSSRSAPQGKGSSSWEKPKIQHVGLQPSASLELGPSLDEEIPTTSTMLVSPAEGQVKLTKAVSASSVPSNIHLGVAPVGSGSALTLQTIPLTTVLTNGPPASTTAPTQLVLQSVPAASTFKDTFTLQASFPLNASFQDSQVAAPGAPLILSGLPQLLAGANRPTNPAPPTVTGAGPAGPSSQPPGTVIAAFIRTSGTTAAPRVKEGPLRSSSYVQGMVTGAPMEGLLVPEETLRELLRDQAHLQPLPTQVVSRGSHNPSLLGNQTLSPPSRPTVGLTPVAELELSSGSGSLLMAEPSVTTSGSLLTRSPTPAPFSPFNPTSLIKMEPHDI
# Method in brief: as §1
# ELK4 = target: T3, ELK4 (Homo sapiens, UniProt P28324-2 1-405); details: protein: recombinant; tags: N-terminal GST; dsDNA, one strand shown
# T3 sequence: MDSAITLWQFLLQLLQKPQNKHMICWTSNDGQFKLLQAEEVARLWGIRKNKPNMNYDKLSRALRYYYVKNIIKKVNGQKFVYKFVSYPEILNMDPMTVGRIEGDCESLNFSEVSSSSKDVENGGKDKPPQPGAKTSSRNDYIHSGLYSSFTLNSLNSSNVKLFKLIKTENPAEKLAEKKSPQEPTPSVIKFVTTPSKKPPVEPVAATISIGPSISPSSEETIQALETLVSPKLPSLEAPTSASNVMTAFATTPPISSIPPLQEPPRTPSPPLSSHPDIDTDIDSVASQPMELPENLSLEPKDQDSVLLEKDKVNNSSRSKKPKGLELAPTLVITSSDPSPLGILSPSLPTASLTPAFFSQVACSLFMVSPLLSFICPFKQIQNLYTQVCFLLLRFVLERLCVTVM
# Method in brief: as §1
# ETV2 = target: T4, ETV2 (Homo sapiens, UniProt O00321 1-342); details: protein: recombinant; tags: N-terminal GST; dsDNA, one strand shown
# T4 sequence: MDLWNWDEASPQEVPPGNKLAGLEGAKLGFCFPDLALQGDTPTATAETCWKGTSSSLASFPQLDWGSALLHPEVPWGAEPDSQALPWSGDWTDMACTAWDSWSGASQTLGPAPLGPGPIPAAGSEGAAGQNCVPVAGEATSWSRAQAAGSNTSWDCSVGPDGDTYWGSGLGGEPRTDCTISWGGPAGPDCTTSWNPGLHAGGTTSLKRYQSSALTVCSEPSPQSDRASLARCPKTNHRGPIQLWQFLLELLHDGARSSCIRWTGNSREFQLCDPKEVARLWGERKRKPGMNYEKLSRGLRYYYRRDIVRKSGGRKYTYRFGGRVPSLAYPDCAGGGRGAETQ
# Method in brief: as §1
# ELF3 = target: T5, ELF3 (Homo sapiens, UniProt P78545 1-371); details: protein: recombinant; tags: N-terminal GST; dsDNA, one strand shown
# T5 sequence: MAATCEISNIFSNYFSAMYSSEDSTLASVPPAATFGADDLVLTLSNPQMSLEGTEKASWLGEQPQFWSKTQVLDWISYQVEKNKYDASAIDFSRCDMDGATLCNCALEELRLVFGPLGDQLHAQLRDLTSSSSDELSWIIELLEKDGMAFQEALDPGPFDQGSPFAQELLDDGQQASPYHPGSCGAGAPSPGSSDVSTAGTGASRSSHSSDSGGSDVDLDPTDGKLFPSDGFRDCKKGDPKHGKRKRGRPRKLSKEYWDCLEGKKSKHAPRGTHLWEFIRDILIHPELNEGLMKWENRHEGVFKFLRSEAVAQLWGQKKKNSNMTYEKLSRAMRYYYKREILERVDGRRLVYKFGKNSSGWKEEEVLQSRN
# Method in brief: as §1
# CRX = CRX (Homo sapiens, UniProt O43186 1-299); details: protein: recombinant; tags: N-terminal GST; dsDNA, one strand shown
# Chain of CRX (O43186 whole entry): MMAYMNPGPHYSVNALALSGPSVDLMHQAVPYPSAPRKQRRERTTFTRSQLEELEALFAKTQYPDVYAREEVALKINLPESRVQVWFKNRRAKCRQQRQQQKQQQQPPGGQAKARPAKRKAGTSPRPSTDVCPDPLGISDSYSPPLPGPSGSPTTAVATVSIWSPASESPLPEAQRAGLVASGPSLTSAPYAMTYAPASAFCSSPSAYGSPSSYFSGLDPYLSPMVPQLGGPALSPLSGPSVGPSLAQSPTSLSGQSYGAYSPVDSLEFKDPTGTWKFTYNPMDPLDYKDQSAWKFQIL
# Method in brief: as §1
# ETV1 = ETV1 (Homo sapiens, UniProt P50549 1-477); details: protein: recombinant; tags: N-terminal GST; dsDNA, one strand shown
# Chain of ETV1 (P50549 whole entry): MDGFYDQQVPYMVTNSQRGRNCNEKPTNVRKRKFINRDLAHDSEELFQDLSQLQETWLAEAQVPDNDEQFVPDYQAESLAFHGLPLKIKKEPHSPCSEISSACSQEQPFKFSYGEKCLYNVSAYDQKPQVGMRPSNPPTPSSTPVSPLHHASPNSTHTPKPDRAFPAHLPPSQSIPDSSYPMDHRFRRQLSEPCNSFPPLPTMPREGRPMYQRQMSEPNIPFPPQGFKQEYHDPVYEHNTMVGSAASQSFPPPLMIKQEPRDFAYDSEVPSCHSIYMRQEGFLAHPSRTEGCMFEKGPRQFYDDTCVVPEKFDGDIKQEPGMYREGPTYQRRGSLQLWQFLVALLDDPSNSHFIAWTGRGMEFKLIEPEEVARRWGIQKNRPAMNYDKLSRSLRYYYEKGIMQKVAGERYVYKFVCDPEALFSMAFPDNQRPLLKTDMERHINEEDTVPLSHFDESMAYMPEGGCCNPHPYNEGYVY
# Method in brief: as §1
sequence,measurement,setting,value
CTGCGA,binding signal,FEV,"1.29 fold enrichment (6-mer frequency, TF over GST control)"
same,binding signal,ETV5,"1.24 fold enrichment (6-mer frequency, TF over GST control)"
same,binding signal,HSF1,"1.3 fold enrichment (6-mer frequency, TF over GST control)"
same,binding signal,SPIC,"1.1 fold enrichment (6-mer frequency, TF over GST control)"
same,binding signal,ELF4,"1.28 fold enrichment (6-mer frequency, TF over GST control)"
same,binding signal,ELK4,"1.08 fold enrichment (6-mer frequency, TF over GST control)"
same,binding signal,ETV2,"1.24 fold enrichment (6-mer frequency, TF over GST control)"
same,binding signal,ELF3,"1.2 fold enrichment (6-mer frequency, TF over GST control)"
same,binding signal,CRX,"1.18 fold enrichment (6-mer frequency, TF over GST control)"
same,binding signal,ETV1,"1.32 fold enrichment (6-mer frequency, TF over GST control)"

# Reference: PMC7862700, “An all-to-all approach to the identification of sequence-specific readers for epigenetic DNA modifications on cytosine”
